From PubChem
USP30 block = inhibitors of human USP30 deubiquitinase | Q70CQ3 | purified USP30, Ub-rhodamine cleavage fluorescence | inhibition, % at 25 µM | 5.3% of 47,000 active | AID 1645860
USP17 inh = human USP17-like deubiquitinase inhibition; A8MUK1; purified USP17, Ub-rhodamine cleavage fluorescence, 3 h; 6.5% of 47,000 active; inhibition, % at 50 µM
USP28 inh = inhibitors of human USP28 deubiquitinase; 3% of 47,000 active; inhibition, % at 25 µM; Q96RU2; purified USP28, Ub-rhodamine cleavage fluorescence, 30 min
USP8 inh = inhibitors of human USP8 deubiquitinase; P40818; purified USP8, Ub-rhodamine cleavage fluorescence, 30 min; inhibition, % at 20 µM; 4.2% of 47,000 active; AID 1645853
Target sequence (P40818 whole entry, looked up): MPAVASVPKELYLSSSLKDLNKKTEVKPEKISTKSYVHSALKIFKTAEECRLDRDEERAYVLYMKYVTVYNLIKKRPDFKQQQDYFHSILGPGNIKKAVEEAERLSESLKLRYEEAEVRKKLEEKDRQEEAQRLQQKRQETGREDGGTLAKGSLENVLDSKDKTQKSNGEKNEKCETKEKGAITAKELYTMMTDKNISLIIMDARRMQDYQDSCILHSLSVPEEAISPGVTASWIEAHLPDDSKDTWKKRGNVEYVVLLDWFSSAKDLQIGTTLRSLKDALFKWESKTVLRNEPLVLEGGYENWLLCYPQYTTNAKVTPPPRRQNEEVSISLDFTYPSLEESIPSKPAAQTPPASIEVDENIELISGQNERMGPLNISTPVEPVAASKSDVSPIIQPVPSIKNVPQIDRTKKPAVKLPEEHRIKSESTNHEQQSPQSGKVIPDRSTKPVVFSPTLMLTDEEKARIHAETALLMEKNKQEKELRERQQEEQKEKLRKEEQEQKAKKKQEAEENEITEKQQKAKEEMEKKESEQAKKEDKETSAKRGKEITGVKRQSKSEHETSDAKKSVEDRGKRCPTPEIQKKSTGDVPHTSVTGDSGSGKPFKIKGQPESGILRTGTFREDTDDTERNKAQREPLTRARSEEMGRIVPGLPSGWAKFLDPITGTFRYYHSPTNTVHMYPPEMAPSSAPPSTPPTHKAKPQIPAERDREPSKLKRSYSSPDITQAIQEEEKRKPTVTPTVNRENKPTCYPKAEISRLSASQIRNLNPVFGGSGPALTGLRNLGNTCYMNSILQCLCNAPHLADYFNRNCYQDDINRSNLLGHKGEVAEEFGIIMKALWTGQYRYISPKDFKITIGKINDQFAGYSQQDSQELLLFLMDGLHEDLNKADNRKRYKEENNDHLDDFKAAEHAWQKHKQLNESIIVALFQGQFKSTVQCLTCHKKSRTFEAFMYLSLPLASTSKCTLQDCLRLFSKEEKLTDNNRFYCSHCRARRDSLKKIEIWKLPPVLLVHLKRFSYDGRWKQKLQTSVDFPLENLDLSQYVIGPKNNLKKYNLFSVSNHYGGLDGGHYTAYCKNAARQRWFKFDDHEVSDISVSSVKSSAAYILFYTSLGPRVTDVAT
* marks the source's active call; other numbers are inactive results; . = not tested or not shown. Hits are enriched below; roughly 14% of the tested compounds scored in any of these assays. Rule as the data show it: active = inhibition above about 30%; inactive = the rest.

SMILES	USP30 block	USP17 inh	USP28 inh	USP8 inh
CCN(CCCNC(=O)c1ccc(Cn2c(=O)[nH]c3ccccc3c2=O)cc1)c1ccccc1	3.0	58.5*	-5.9	5.8
CCN(CC)c1ccc(C(=O)CN2CCC(S(=O)(=O)c3ccc(-c4ccco4)cc3)CC2)cc1	-10.4	31.2*	9.6	-4.6
O=C(O)c1cccc(NC(=O)C(Sc2cccc(NC(=O)c3cccc(Cl)c3)c2)c2ccccc2)c1 (stereo not given)	-3.6	41.6*	26.1	3.4
Cc1nn(CC(=O)NCc2ccco2)c(C)c1S(=O)(=O)N(C)C	17.9	15.9	6.8	19.6
CNC(=O)c1c2n(c3ncccc13)CCN(S(=O)(=O)c1ccc(-c3ccccc3)cc1)C2	-22.2	51.9*	-1.8	13.8
NS(=O)(=O)c1ccc(CCNc2ccn3nc(-c4ccccc4)cc3n2)cc1	23.5	31.0*	-3.6	-29.5
Cc1ccc(OCC2Cn3c(nc4c3c(=O)[nH]c(=O)n4C)O2)cc1C (stereo not given)	.	66.0*	.	0.8
COc1cc2[nH]c(=O)n(Cc3ccc(C(=O)NCCC(C)C)cc3)c(=O)c2cc1OC	17.5	9.3	3.0	9.6
O=C(CCc1nc2ccccc2c(=O)[nH]1)Nc1ccc(Cl)cc1	-27.5	-49.4	-12.4	0.0
Cc1cccc(OCC2=NN3C(=N)/C(=C\c4cc(C)n(-c5ccc(F)cc5)c4C)C(=O)N=C3S2)c1	-207.7	.	-61.3	-29.3
O=C(Nc1ccc2c(c1)OCCO2)Nc1nnc(CC(=O)N2CCCCC2)s1	10.9	-5.0	56.4*	0.0
CN1C(=O)CCCC12CCCN(C(=O)c1cccc(C#N)c1)C2 (stereo not given)	19.6	3.9	6.1	1.7
Cc1ccccc1N(CC(=O)NCc1ccc2c(c1)OCO2)C(=O)c1ccc2c(c1)OCCO2	15.6	25.3	7.7	7.5
CCc1nc(-c2cccc(NC(=O)c3ccc(C#N)cc3F)c2)no1	23.8	43.0*	51.3*	12.2
O=C(CCC(=O)N1CCC(C(=O)N2CCCCC2)CC1)Nc1ccc(Oc2ccccc2)cc1	10.8	6.6	5.9	2.9
O=C(NCc1ccc(Cl)cc1)c1ccc2noc(-c3ccccc3)c2c1	-41.1	-20.8	-2.9	-4.6
CC(=O)NC(Cc1ccc(C)cc1)C(=O)NC1CCN(c2nc(C)cc(C)c2C#N)CC1 (stereo not given)	-46.9	-25.3	-17.8	-2.8
Brc1ccc(C2=CC(c3cccs3)n3c(nc4ccccc43)N2)s1 (stereo not given)	-279.3	-14.7	-53.4	41.6*
CC(C)N1Cc2[nH]cnc2C[C@H]1C(=O)N1CCC(Cc2ccccc2)CC1	-57.3	-19.6	-17.5	-10.3
Cc1cc(-c2ccc(S(=O)(=O)N3CCCC3)s2)on1	.	10.6	.	-2.5
CCCCN(CC)c1ncnc2c1sc1nc(-c3ccco3)c3c(c12)CC(C)(C)OC3	-33.9	53.4*	11.6	59.3*
Cc1ccc(NC(=O)c2cc(=O)n(C)c3c2c(=O)n(C)c(=O)n3C)c(C)c1	61.1*	21.2	12.4	10.6
Cc1ccc(NC(=O)c2cc(=O)n(C)c3c2c(=O)n(C)c(=O)n3C)cc1C	-0.8	43.6*	6.9	1.5
CC1CCCC(C)N1CCCNC(=O)c1ccc2c(c1)NC(=O)C1CCCN21 (stereo not given)	-498.7	-110.1	-109.5	-13.0
O=C(Nc1cc(-c2ccccc2)nn1CCO)C1CCCC1	10.6	-3.2	9.8	0.0
SMILES	USP30 block	USP17 inh	USP28 inh	USP8 inh
O=C(Nc1ccccc1)c1ccc(N2CCCC2)c([N+](=O)[O-])c1	-7.3	-21.5	15.2	-57.5
COc1ccc(CNC(=O)C(C)n2nc(-c3ccco3)c(-c3cc(C)no3)cc2=O)cc1 (stereo not given)	28.1	63.6*	22.6	28.4
Cn1c(SCc2ccc(C(C)(C)C)cc2)nc(-c2ccccc2)c1-c1ccccc1	33.9*	18.8	11.7	8.2
CSCCC(NC(=O)c1cnn(Cc2ccccc2)c1)c1nc2ccccc2[nH]1 (stereo not given)	-8.4	-4.0	2.5	16.7
CC1=C(C(=O)c2ccc(Cl)cc2)C(c2ccc(C(C)C)cc2)NC(=O)N1 (stereo not given)	-106.5	31.9*	-0.1	72.6*
Cc1c2c(nc3ccccc13)-c1ccccc1CC2	-22.3	5.0	55.2*	15.8
Cc1cccc(Cn2cc(S(=O)(=O)N3CCOCC3)ccc2=O)c1	1.0	-0.3	-0.6	-7.9
O=C(c1cscn1)N1CC2(CCN(CCCc3ccccc3)CC2)C1	20.3	-12.3	20.5	-60.5
COCCN1C(=O)c2ccccc2C(C(=O)Nc2ccccn2)C1c1cccs1 (stereo not given)	-17.2	-12.7	-11.3	-10.0
CCCCc1nc2sc3c(NCc4ccccn4)ncnc3c2c2c1CCC2	-0.2	4.6	43.1*	-1.4
CC(C)(C)OC(=O)N1CCC[C@H]1C(=O)N1CCC(C(=O)N[C@@H](CC(N)=O)C(=O)O)(c2ccccc2)CC1	32.4*	12.4	10.6	17.5
Cc1nc2ccn(Cc3ccco3)c(=O)c2cc1C(=O)NCc1cccs1	10.0	4.8	30.2*	6.0
Cc1nnc(SCC(=O)Nc2ccc3[nH]c(=O)[nH]c3c2)n1-c1ccccc1	-13.0	34.0*	1.7	-33.3
COCCn1c(=O)[nH]c2cc(C(=O)NCCCN3CCN(c4ccc(F)cc4)CC3)ccc2c1=O	18.2	11.6	5.8	-2.7
Cn1cc(S(=O)(=O)N2CCCCCC2)cc1C(=O)Nc1cccc(F)c1	9.9	16.4	6.4	1.5
O=C1CC(C(=O)Nc2ccc3c(c2)OCCO3)N=C(Nc2ccccc2)N1 (stereo not given)	9.2	-1.3	3.6	-11.5
COc1ccc2c(c1)CCc1c-2n[nH]c1C(=O)Nc1cc(C)on1	54.7*	32.9*	34.1*	2.5
O=C(CN1CCC2(CC1)Nc1cc(Cl)ccc1C1=NCCN12)NCC1CC1	16.8	10.5	11.7	13.8
CC(C)c1nc2sc3c(N(CCO)CCO)ncnc3c2c2c1COC(C)(C)C2	59.6*	9.9	19.5	5.2
COc1cccc(-c2cn3c(-c4ccccc4)c(-c4ccccc4)nc3n2-c2ccccc2)c1	-6.9	22.2	-9.4	77.4*
O=C(CC1CCCCC1)Nc1cc(F)c2nc(N3CCOCC3)ccc2c1	-62.6	40.3*	-22.0	65.1*
O=C(Nc1ccccc1F)C1CCC(=O)N1S(=O)(=O)c1ccccc1 (stereo not given)	-21.3	-3.9	-6.2	-9.3
CN(C)C(=O)N1CCN(C(=O)Nc2ccccc2)CC2(CNC(=O)C2)C1 (stereo not given)	0.1	-17.7	-6.6	-43.9
O=C(Cn1nnc2ccccc21)N1CCCC1c1ccc2c(c1)OCCCO2 (stereo not given)	17.6	1.7	-2.9	8.7
Cc1ccc2[nH]c(=O)c(CN(CC3CCCO3)S(C)(=O)=O)cc2c1 (stereo not given)	23.2	1.9	8.1	-1.5
SMILES	USP30 block	USP17 inh	USP28 inh	USP8 inh
COC(=O)C(Cc1c[nH]c2ccccc12)NC(=O)c1cc(=O)[nH]c2ccccc12 (stereo not given)	-11.5	-13.1	-5.5	-10.2
COc1ccc2c(c1)CCc1c-2n[nH]c1C(=O)N1CCN(C)CC1	-6.1	3.3	-5.7	-2.3
COc1ccc(C(=O)c2nnn(-c3cc(Cl)cc(Cl)c3)c2C)cc1	23.9	19.2	-1.0	1.2
CC(C)(C)c1ccc(-c2nc3[nH]c(=O)cc(NC(=O)c4ccco4)n3n2)cc1	15.3	.	25.6	42.6*
Cc1c(C#N)c2ccccc2n1CC(=O)NC1CCCCCC1	9.5	-12.6	-5.8	-19.4
O=C(Cn1cnc(-c2noc(-c3ccncc3)n2)c1)N1CCN(c2ccccc2F)CC1	52.3*	11.2	4.8	11.5
